From PubChem BioAssay
SENP6 block: SENP6 protease inhibition; Q9GZR1; Recombinant SENP6 catalytic domain, aminoluciferin luminescence; inhibition, % at 10 µM; hit rate 1.8% among 330,000; AID 2599;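 active means inhibition above about 50% at the single tested dose, limit read from the data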
SENP8 block-1: inhibitors of human SENP8 protease | Q96LD8 | hit rate 1.2% among 330,000 | purified SENP8, Z-RLRGG-aminoluciferin cleavage, luminescence | AID 2540 | inhibition, % at 10 µM; in the data active means inhibition above about 50%
SENP7 block: inhibitors of human SENP7 protease; Q9BQF6; recombinant SENP7, Z-RLRGG-aminoluciferin luminescence, 40 min; inhibition, % at 5 µM; hit rate 1.5% among 330,000; AID 434973;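 active means inhibition above about 50% at the single test dose, limit read from the data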
Target sequence (Q9BQF6 706-1050 limits assumed): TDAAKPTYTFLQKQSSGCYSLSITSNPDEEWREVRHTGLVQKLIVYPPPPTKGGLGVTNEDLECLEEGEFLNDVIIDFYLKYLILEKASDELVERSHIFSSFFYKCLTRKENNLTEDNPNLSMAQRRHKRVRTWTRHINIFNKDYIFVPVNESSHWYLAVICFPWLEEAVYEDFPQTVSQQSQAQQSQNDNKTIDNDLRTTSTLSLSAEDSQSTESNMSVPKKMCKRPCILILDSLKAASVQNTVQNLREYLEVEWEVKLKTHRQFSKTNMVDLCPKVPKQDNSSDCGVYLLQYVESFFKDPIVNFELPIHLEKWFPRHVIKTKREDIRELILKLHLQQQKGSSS
SENP8 block-2: SENP8 (human) protease inhibition; inhibition, % at 20 µM; hit rate 0.64% among 360,000; Q96LD8; recombinant SENP8, Nedd8 substrate fluorescence; in the data active means inhibition mostly above about 40%, no sharp cut-off; inactive means mostly below about 27%
C8 TRAIL sens: sensitizes caspase-8 expressing cells to TRAIL; NB7+C8 cells + TRAIL, ATPlite viability luminescence; AID 624354; inhibition (viability loss, TRAIL sensitization), % at 10 µM; hit rate 1% among 360,000;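 active means compounds causing at least 50% loss of cell viability in the single-dose screen, relative to plate controls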
PPC-1+TRAIL kill: PPC-1 cancer cell killing with TRAIL present. cell killing (% activity), % at 4 µM or 5 µM. hit rate 0.41% among 220,000. PPC-1 cells + TRAIL, ATPLite viability luminescence;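 active means cell killing above 50% in the first pass at 4 µM, then a duplicate retest at 5 µM averaging 50% or more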
SENP8 conf: confirmation of human SENP8 protease inhibitors; hit rate 40% among 6,200; AID 488912; Recombinant SENP8, Z-RLRGG-aminoluciferin luminescence, 60 min; inhibition, % at 12.5 µM; shares compounds with SENP7 block;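 active means mean inhibition across replicates above about 50%, limit read from the data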
SENP6 conf: confirmation of human SENP6 protease inhibitors; hit rate 58% among 6,200; inhibition, % at 12.5 µM; shares compounds with SENP7 block; recombinant SENP6, Z-RLRGG-aminoluciferin luminescence
SENP7 confirm: human SENP7 inhibition, confirmed; shares compounds with SENP7 block; recombinant SENP7, Z-RLRGG-aminoluciferin luminescence, 40 min; inhibition, % at 12.5 µM; hit rate 69% among 6,200; AID 488917
Casp3 select: caspase-3 inhibition (SENP selectivity assay); shares compounds with SENP7 block; purified caspase-3, Z-DEVD-aminoluciferin luminescence, 60 min; inhibition, % at 12.5 µM; hit rate 60% among 6,200; AID 488918;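 active means mean inhibition above about 50%, limit read from the data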
Target sequence (P42574 28-227 limits assumed): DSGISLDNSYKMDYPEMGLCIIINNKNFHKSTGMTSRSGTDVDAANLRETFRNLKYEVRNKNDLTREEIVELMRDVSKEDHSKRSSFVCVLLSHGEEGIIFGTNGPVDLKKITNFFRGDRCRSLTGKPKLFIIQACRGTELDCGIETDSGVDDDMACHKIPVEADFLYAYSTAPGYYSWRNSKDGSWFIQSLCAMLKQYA
SENP luc ctr: interferes with luciferase luminescence in SENP counter-screen. shares compounds with SENP7 block. Pre-incubated SENP8/Z-RLRGG-aminoluciferin, luciferase luminescence interference. inhibition, % at 12.5 µM. hit rate 39% among 6,200;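 active means mean inhibition above about 50% when retested at one dose, limit read from the data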
Of the large screens only hits and unclear results are named; the others gave an inactive call (follow-up assays come after a bar, where shown). This is a sample that favours compounds with a hit; in the whole collection about 3% have one here.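 How the source made its calls, unless noted: active means mean inhibition above about 50% in the one-dose retest (limit read from the data); inactive means the rest.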

O=C(Nc1cccc(O)c1)c1cc(-c2ccc3c(c2)OCO3)on1	SENP6 block 96, SENP8 block-1 90, SENP7 block 101, C8 TRAIL sens 92 (no result: PPC-1+TRAIL kill) | SENP8 conf inactive | SENP6 conf 95 | SENP7 confirm inactive | Casp3 select 77 | SENP luc ctr inactive
CC(C)(C)Cc1nnc(NS(=O)(=O)c2ccc([N+](=O)[O-])cc2)s1	none (no result: PPC-1+TRAIL kill)
Fc1cccc(/C=N/Nc2nccnc2Cl)c1	SENP6 block 97.1, SENP8 block-1 92.9, SENP7 block 98.9 (no result: PPC-1+TRAIL kill) | SENP8 conf 95.7 | SENP6 conf 96.4 | SENP7 confirm 102.4 | Casp3 select 98.4 | SENP luc ctr 96.4
CSc1ccc(/C=N/Nc2cccc(C(=O)O)c2)cc1	none (no result: SENP6 block, SENP8 block-1, SENP7 block)
COc1cccc(N2CCN(C(=O)c3ccc(CSc4nc5ccncc5[nH]4)cc3)CC2)c1	none
COC(=O)c1cccc(-c2noc(-c3ccccc3F)n2)c1	SENP6 block 64, SENP7 block 81 (no result: PPC-1+TRAIL kill) | SENP8 conf inactive | SENP6 conf inactive | SENP7 confirm 66 | Casp3 select 56 | SENP luc ctr inactive
CCOC(=O)COc1c(Cl)cc(C2NC(=S)NC(c3ccccc3)=C2C(C)=O)cc1OCC (stereo not drawn)	none
COc1cc(C(=O)NCCN2C(=O)S/C(=C\c3cccs3)C2=O)cc(OC)c1OC	SENP8 block-1 56, SENP7 block 64 | SENP8 conf inactive | SENP6 conf inactive | SENP7 confirm inactive | Casp3 select inactive | SENP luc ctr inactive
CCN(CC)c1ccc2cc(-c3nc4ccccc4n3C)c(=O)oc2c1	none (no result: SENP6 block, SENP8 block-1, SENP7 block)
Cc1ccc(-c2nc(SC(C)C(=O)N3CCCC3)n[nH]2)cc1 (stereo not drawn)	none (no result: PPC-1+TRAIL kill)
Cc1cccc(C)c1OCC(=O)Nc1ncn[nH]1	none
COc1ccc(OC)c(C(=O)c2ccc(C(=O)Nc3ccc4ccccc4c3)cc2)c1	none
O=C(Nc1nc2c(Cl)cccc2s1)c1ccc([N+](=O)[O-])o1	SENP6 block 59.2 (no result: PPC-1+TRAIL kill) | SENP8 conf inactive | SENP6 conf inactive | SENP7 confirm 77.3 | Casp3 select inactive | SENP luc ctr inactive
COc1ccccc1NC(=O)Cc1nnc(SCC(=O)Nc2nccs2)n1C	none (no result: PPC-1+TRAIL kill)
COCCN(C(=O)CSc1nnc(-c2ccccc2F)o1)c1c(N)n(CC(C)C)c(=O)[nH]c1=O	none (no result: PPC-1+TRAIL kill)
COc1ccc2oc(=N)c(C(=O)Nc3ccccc3Cl)cc2c1	SENP7 block 61.0 (no result: PPC-1+TRAIL kill) | SENP8 conf inactive | SENP6 conf inactive | SENP7 confirm inactive | Casp3 select inactive | SENP luc ctr inactive
O=C(Nc1ncc([N+](=O)[O-])s1)c1cccs1	SENP6 block 97.2, SENP8 block-1 96.2, SENP7 block 99.2 (no result: PPC-1+TRAIL kill) | SENP8 conf 96.3 | SENP6 conf 98.1 | SENP7 confirm 102.6 | Casp3 select 98.2 | SENP luc ctr 97.6
Cc1cccc(-c2cc3nc(-c4ccccc4)cc(=O)n3[nH]2)c1	SENP6 block 89, SENP8 block-1 88, SENP7 block 51, C8 TRAIL sens 44 (no result: PPC-1+TRAIL kill) | SENP8 conf inactive | SENP6 conf 74 | SENP7 confirm inactive | Casp3 select inactive | SENP luc ctr inactive
CN(C)N1C(N)=C(C#N)C(c2cccs2)C2=C1CC(C)(C)CC2=O (stereo not drawn)	none
COc1ccc(-c2nc(C#N)c(NCCc3ccccc3)o2)cc1OC	SENP6 block 72.5, SENP8 block-1 57.4, SENP7 block 58.8 | SENP8 conf inactive | SENP6 conf 66.0 | SENP7 confirm 90.4 | Casp3 select 56.1 | SENP luc ctr 58.7
Cc1ccc2nc(-c3ccc(O)cc3)oc2c1	SENP6 block 84.9, SENP8 block-1 85.5, SENP7 block 74.5, C8 TRAIL sens 79.4 (no result: PPC-1+TRAIL kill) | SENP8 conf 83.9 | SENP6 conf 83.8 | SENP7 confirm 94.3 | Casp3 select 67.7 | SENP luc ctr inactive
CCCCCCCNC(=O)C1(CC2CC(c3ccc(Cl)cc3)=NO2)CCN(C(=O)Cc2ccc(F)cc2)CC1 (stereo not drawn)	none (no result: PPC-1+TRAIL kill)
Nc1ccc(-c2cc3ccccc3c(=O)o2)cc1	SENP6 block 52.5 (no result: PPC-1+TRAIL kill) | SENP8 conf inactive | SENP6 conf inactive | SENP7 confirm 77.0 | Casp3 select 54.6 | SENP luc ctr inactive
COCCNC(=O)C1(C)CCN(C(=O)c2ccc3sccc3c2)C1 (stereo not drawn)	none (no result: SENP6 block, SENP8 block-1, SENP7 block, PPC-1+TRAIL kill)
CC1CCCN(CCCNC(=O)c2nn(C)c3c2CSc2ccccc2-3)C1 (stereo not drawn)	none (no result: PPC-1+TRAIL kill)
COc1ccc(OC)c(Nc2cc3ccccc3c(=O)[nH]2)c1	SENP6 block 94, SENP8 block-1 88, SENP7 block 97 (no result: PPC-1+TRAIL kill) | SENP8 conf inactive | SENP6 conf 74 | SENP7 confirm inactive | Casp3 select inactive | SENP luc ctr inactive
Cc1cc(-c2cccs2)n[nH]1	none
O=C(NC(=O)c1ccccc1)Nc1ccc(Cl)cn1	SENP7 block 72 (no result: PPC-1+TRAIL kill) | SENP8 conf inactive | SENP6 conf inactive | SENP7 confirm inactive | Casp3 select inactive | SENP luc ctr inactive
CSc1nc2ccc3nc(NC(=O)c4cccs4)sc3c2s1	none
COc1cccc(CNC(=O)CCC2CCCN(C(=O)c3cc4ccccc4o3)C2)c1 (stereo not drawn)	SENP8 block-1 54, SENP7 block 52 | SENP8 conf inactive | SENP6 conf 62 | SENP7 confirm 89 | Casp3 select 76 | SENP luc ctr 59
CCCOc1ccc(-c2nnc(-c3cccs3)o2)cc1	SENP6 block 80 | SENP8 conf inactive | SENP6 conf inactive | SENP7 confirm inactive | Casp3 select inactive | SENP luc ctr inactive
COc1cccc(C(=O)Nc2ccc(C3CC3(Cl)Cl)cc2)c1 (stereo not drawn)	SENP6 block 85, SENP8 block-1 92, SENP7 block 94, C8 TRAIL sens 49 | SENP8 conf 96 | SENP6 conf 97 | SENP7 confirm 103 | Casp3 select 92 | SENP luc ctr inactive
c1cc2c3c(cccc3c1)C(N1CCOCC1)=N2	SENP6 block 76 | SENP8 conf inactive | SENP6 conf inactive | SENP7 confirm inactive | Casp3 select inactive | SENP luc ctr inactive
COc1cc(/C=C/C(=O)c2ccccc2O)cc(OC)c1OC	none
Oc1[nH]c2ccccc2c1C=Nc1ccc2c(c1)OCO2	SENP6 block 86.3, SENP8 block-1 75.6 | SENP8 conf 66.9 | SENP6 conf 88.0 | SENP7 confirm 99.4 | Casp3 select 83.1 | SENP luc ctr inactive
CCOC(=O)[C@H]1[C@H]2COc3ccccc3[C@@H]2N2C(=O)CN(CC3CCCO3)C(=O)[C@@]12C (stereo partly drawn)	none (no result: PPC-1+TRAIL kill)
Cc1ccc(C(=O)NCCc2nnc3ccc(SCC(=O)Nc4ccccc4F)nn23)cc1	none (no result: PPC-1+TRAIL kill)
c1ccc(C2=NN(c3ccccc3)CC2)cc1	SENP8 block-1 57, SENP7 block 59 | SENP8 conf inactive | SENP6 conf inactive | SENP7 confirm inactive | Casp3 select inactive | SENP luc ctr inactive
CC(C)N1C(=O)S/C(=C\c2ccc(-c3ccc(Cl)c(C(=O)O)c3)o2)C1=O	SENP6 block 91, SENP8 block-1 86, SENP7 block 77 (no result: PPC-1+TRAIL kill) | SENP8 conf 94 | SENP6 conf 94 | SENP7 confirm 99 | Casp3 select inactive | SENP luc ctr 90
